Drawing on ChEMBL document CHEMBL4513216, “Probing the Open Global Health Chemical Diversity Library for Multistage-Active Starting Points for Next-Generation Antimalarials” (ACS Infect Dis, 2020), this text covers INHIBITION for 110 compounds.

Screen size: about 69,000 compounds; about 8,600 (12%) showed an effect of 50% or more. This excerpt belongs to a sample that is enriched for strong results.

The test system of this test is Plasmodium berghei. Nature of the test: Screen against P. berghei liver stage (PbLuc), transformed with Luciferase, at 10uM. It is filed as functional, HepG2. The settings on record: tested at 10 uM.
On to `COc1ccc(CN2CCCN(C(=O)C(C)n3ccnc3)CC2)cc1` (stereo not given), for which the INHIBITION is 18.55%.
As to `Cc1ccc2c(c1)CCC21CCN(C(=O)CO)CC1`, the INHIBITION is 10.1%.
The figure for `Cc1nc[nH]c1CN1CCC(C2CCN(CCc3ccccc3)C2)CC1` (stereo not given) is 44.3%.
The figure for `COc1ccc2c(c1)OCC(C(=O)NCc1ncc3c(n1)CCC3)C2` (stereo not given) is -9.39%; for `NC(=O)c1cccc(C2CCN(c3ncccn3)CC2)n1` it is 52.7%; for `CC(C)N(Cc1ccc(C#N)cc1)C(=O)Nc1ccccn1` it is 54.3%.
The figure for `O=C(NCC1CCN(CCc2ccccc2)C1)NCC1(O)CCC1` (stereo not given) is 53.8%; for `COc1ccccc1C1=NOC(CC2(C(=O)O)CCOCC2)C1` (stereo not given) it is 29.2%; for `O=C(NCc1ccccc1F)C1=NOC2(CCNC2)C1` (stereo not given) it is 7.65%.
For the compound `CN(C)C(=O)CN1CCCN(CC2CCOc3ccccc3C2)CC1` (stereo not given), the INHIBITION was found to be 75.2%.
Consider `CN(C)c1cc(CNC(=O)Nc2ccc(F)cc2)ccn1`, for which the INHIBITION turned out to be 17.8%.
The figure for `Cn1c2ccccc2c2ncn(CCCN3CCOCC3)c(=O)c21` is 29.1%; for `Cc1ncc(CN2CCCC(c3nc4ccccc4n3C(C)C)C2)s1` (stereo not given) it is -21.4%; for `CCCNc1ccc(C(=O)NCCc2ccc(Cl)cc2)cn1` it is -71.5%.
The figure for `O=C(CCCn1cncn1)NC1(c2ccccc2)CCC1` is -21.5%; for `CSCC(C)NCc1ccc2[nH]c(C)c(C)c2c1` (stereo not given) it is 76.9%; for `CCCn1cc(S(=O)(=O)N[C@H]2CN(CC(N)=O)C[C@@H]2C2CC2)cn1` it is 37.7%.
`CNC(=O)[C@@H]1C[C@H]2CN(Cc3ccco3)C[C@H]2N1C`: the INHIBITION is recorded as -5.1%.
On to `O=C1NCC[C@]12CN(Cc1ccncc1)C[C@H]2c1ccccc1`, for which the INHIBITION is listed as 51.3%.
In the case of `CCCC(=O)N1CCC(c2cc[nH]n2)C1` (stereo not given), the INHIBITION was found to be 17.4%.
The figure for `O=C(NCc1nnc2n1CCC2)NCC1(c2cccc(F)c2)CC1` is -14.6%; for `Cc1ccc(C(=O)NS(C)(=O)=O)cc1-n1cccc1` it is 5.23%; for `Cc1cccc(OCCN2CCN(Cc3noc(C)n3)CC2)c1` it is 30.6%.
The figure for `Cc1nc(CNC(C)c2ccc(OCC(=O)NC3CC3)cc2)cs1` (stereo not given) is 33.7%.
The figure for `Cc1nnc(N2CCCC3(CN(Cc4ccc(F)cc4)CCO3)C2)o1` (stereo not given) is 57.4%.
Consider `Cc1occc1C(=O)N1CCO[C@H]2[C@@H](Oc3ccccn3)CC[C@@H]21`, for which the INHIBITION is 30.7%.
The figure for `Cc1nc(CN2CCCN(C(=O)c3cnccn3)CC2)cs1` is -16.4%; for `Cc1nc(NCc2noc(C3CCCO3)n2)c2ccsc2n1` (stereo not given) it is 73.2%.
The figure for `CN1CC=C(c2noc(CCC(=O)N3CCCC3)n2)CC1` is 41.6%; for `NC(=O)C1=NC2=NS(=O)(=O)c3ccccc3N2N1Cc1ccc(Br)cc1` it is 1.96%.
The figure for `CC(C)c1cc(NC(=O)CN2CCC(C(N)=O)CC2)on1` is 9.64%.
For the compound `Clc1cccc(C(NCc2ncc[nH]2)c2ccccn2)c1` (stereo not given), the INHIBITION was found to be 83.2%.
Consider `Cc1cc(C)c(-n2cc(CCO)cn2)cc1C`, for which the INHIBITION came to -50.3%.
For `O=C(NCC1CC1)C1CCC2(CCN(C(=O)c3ccncc3)CC2)O1` (stereo not given), the INHIBITION worked out at -6.05%.
For `O=C(CN1CCOC(c2ccc(Cl)s2)C1)NCc1ccco1` (stereo not given), the INHIBITION stood at 52.8%.
The figure for `CO[C@H]1CN(Cc2c(C)ccc3ncccc23)CC[C@H]1N` is -69.3%.
With `CC(C)NC(=O)N1CCc2ncnc(-c3ccncc3)c2CC1`, the INHIBITION is -7.24%.
For the compound `COCc1cnc2n1CCN(C(=O)c1cc3ccccc3o1)C2C` (stereo not given), the INHIBITION stood at 62%.
The figure for `O=C(O)c1cc(C=Cc2ccc3ccccc3c2)ncn1` is -57%; for `COCCN1CC[C@H]2CN(Cc3ccc(C)s3)C[C@@H]2C1=O` it is -75%.
The figure for `Cc1nc(CCCNC(=O)Nc2ccc(F)cc2F)n[nH]1` is 56.5%.
The figure for `CCOc1ccc(N2CCCN=C2NC(=O)c2ccc(Cl)cc2)cc1` is 19.3%; for `CN(C)CCN(Cc1ccc(Cl)cc1)C(=O)c1cc[nH]n1` it is 10%.
Consider `Cc1cc(C(=O)N2CCC3(CCNCC3)CC2)c2cccc(C)c2n1`, for which the INHIBITION is 18.4%.
The figure for `Cn1nnnc1SCC1Cc2ccccc2O1` (stereo not given) is 17.2%; for `CC(C)CCn1ccc(NC(=O)N2CCCC2CN2CCOCC2)n1` (stereo not given) it is -0.551%.
The figure for `O=C(CCCn1cncn1)N1CCC2(CC1)[C@H](O)C[C@@H]2OCCO` is 54.4%.
For the compound `COCc1ccccc1C(=O)OCc1noc(C)n1`, the INHIBITION is 9.63%.
The figure for `Cc1cccc(N(CC(=O)N2CCCCC2)C(=O)C2CCCO2)c1` (stereo not given) is -84.1%; for `CC(=O)NCC(=O)N1CCN(CCN(C)C)c2ncccc2C1` it is 6.79%.
The figure for `CC(C)c1cc(NC(=O)CNC2CCc3nc(C(C)C)nn3C2)on1` (stereo not given) is 35.7%; for `O=C(Cc1ccsc1)N1C[C@H]2CCC[C@@]2(COCc2ccccn2)C1` it is 63.8%.
For `CN1CCOC2(CCCN(C(=O)C3CCCCC3)C2)C1` (stereo not given), the INHIBITION was determined as 9.97%.
For `O=C(c1cnoc1)N1CCC[C@]2(C[C@@H](OCc3ccccn3)CO2)C1`, the INHIBITION was found to be 8.47%.
The figure for `CCS(=O)(=O)N1CCC2(CC1)CN(c1cncnc1)C(=O)CO2` is 14.1%; for `O=C(c1cccs1)N1CCc2c(nc(N3CCCC3)[nH]c2=O)C1` it is 34%; for `COc1ccc(CN2CCc3sccc3C2C)cc1CN1CCOCC1` (stereo not given) it is 52.7%.
`CN(C)C(=O)CS(=O)(=O)Cc1cc(Cl)c2c(c1)OCCO2`: the INHIBITION was determined as 16.9%.
In the case of `O=C(C1CC1)N1CC[C@H]2[C@@H]1CCC(=O)N2c1ccccc1`, the INHIBITION is given as 12.1%.
As to `CC(C)=CCN1C[C@@H]2CC[C@H]1CN(C(=O)c1ccc3nc[nH]c3c1)C2`, the INHIBITION was 10.3%.
The figure for `CC(=O)N1CCC(c2n[nH]c3nccnc23)CC1` is 8.53%; for `Cc1cc(C)nc(C2CCN(C(=O)CCn3ncc4ccccc43)C2)n1` (stereo not given) it is 9.93%; for `COc1ccc(Cl)cc1NC(=O)CN1CCc2nc(NC(C)=O)sc2C1` it is 30.2%.
The figure for `Cc1ccc(NC(=O)Cn2ccc3c(=O)n(C)ccc32)cc1F` is 11.9%; for `CN1CCN(S(=O)(=O)NCC2COc3ccccc3C2)CC1` (stereo not given) it is -22.1%.
The figure for `NCc1ccc(Oc2cccc(Cl)c2Cl)nc1` is 28.7%; for `CC(C)NC(=O)N(C)C(c1cccc(F)c1)c1ccccn1` (stereo not given) it is -132%; for `Nc1nc2nc(C3CCCN(C(=O)c4cncs4)C3)ccc2s1` (stereo not given) it is 18.3%.
As to `O=C(C1CC1)N1CCC2(CC1)CNCc1ccccc12`, the INHIBITION is 74.8%.
Take `COc1ccc(CC(=O)NC(CC(=O)O)c2ccc(F)cc2)cc1OC` (stereo not given): the INHIBITION is 29%.
The figure for `CC(C)CCn1cc(C(C(=O)O)N2CCCN(C3CCCC3)CC2)cn1` (stereo not given) is 33.9%.
The figure for `CNC(=O)NC(=O)CN1CCc2c(Br)ccc(F)c2C1` is -34.8%; for `Brc1ccccc1-c1nnc(CNCCn2cccn2)o1` it is 29.7%.
The figure for `CN(Cc1ccco1)C1COC2(CCN(Cc3nccs3)CC2)C1` (stereo not given) is 28.3%; for `O=C(CC1NC(N2CCc3ccccc3C2)=NC1=O)Nc1ccccc1` (stereo not given) it is 19.3%; for `COC(=O)CN1CCN(c2nc3c(s2)c(C)nn3C)C(C)C1=O` (stereo not given) it is 52.9%.
Regarding `Cc1cc(CN(C)C(=O)NCC(C)N2CCc3ccccc32)no1` (stereo not given), the INHIBITION was 15.6%.
With `CCOC[C@]12COC[C@H]1CN(Cc1ccc3c(c1)OCO3)C2`, the INHIBITION is on record as 38.5%.
The figure for `CC(=O)N1N=C(c2ccccc2)OC1C(=O)NCC(=O)OC(C)(C)C` (stereo not given) is 28.3%; for `CNc1cc(C)nc(C2CN(Cc3ccc(Cl)cn3)CCO2)c1` (stereo not given) it is -35.8%; for `COc1ccc2c(C)c(C(=O)NC3CCN(S(C)(=O)=O)CC3)oc2c1` it is -112%.
The figure for `OC[C@@H]1CCCN1c1nccc(-c2c[nH]nc2-c2ccncc2)n1` is -15.2%; for `CC(NC(=O)NCCCN(C)S(C)(=O)=O)c1ccc(F)cc1` (stereo not given) it is 58.5%.
The figure for `c1ccc(N2CCCC3(CCN(Cc4cccs4)C3)C2)nc1` (stereo not given) is 44.9%.
With `COCCN1CCO[C@@H]2CN(Cc3ccc(C)s3)C[C@@H]2C1`, the INHIBITION is 24.6%.
The figure for `O=C(c1cscn1)N1CCC2(CN(Cc3ccsc3)C2)C1` is 45.2%; for `CN(Cc1cccnc1)[C@@H]1CN(Cc2nccn2C)[C@@H]2CCCO[C@H]12` it is -27%.
The figure for `CN(Cc1cc(Cl)ccc1Cl)Cc1ncnn1C` is 15.9%; for `CN(C)CCOCC1CN(Cc2cccs2)Cc2ccnn2C1` (stereo not given) it is 33.4%; for `O=C(Nc1ccccc1)C1=NOC2(CCCNC2)C1` (stereo not given) it is -4.02%.
The figure for `CCn1cnnc1CNC(=O)NC(C)c1ccccn1` (stereo not given) is 57.8%; for `COC(C)Cc1nc(-c2cnn3c(C)cc(C)nc23)no1` (stereo not given) it is 31.2%.
For the compound `COc1c(CNCCNC(=O)c2ccccc2F)c(C)nn1C`, the INHIBITION was determined as -7.31%.
The figure for `Cc1ccc(S(=O)(=O)NCC2COCc3c(C)nnn3C2)cc1F` (stereo not given) is 24.5%; for `Cc1ccc(N2CCOCC3(CCCN(c4ncc(F)cn4)C3)C2)nn1` (stereo not given) it is 14.6%; for `CCc1ncc(C(=O)c2ccc(OC)cc2)n1C` it is 54.2%.
The figure for `CC(=O)Nc1nc(C(=O)N2CCCC2Cn2cccn2)cs1` (stereo not given) is 37.3%; for `Cc1noc(C)c1CCC(=O)N1CCOCC1CCc1cnccn1` (stereo not given) it is 25.8%.
The figure for `CCNS(=O)(=O)c1cccc(CSC)c1` is 19.4%.
`COc1c(CNCCC(=O)NC2CCCCC2)c(C(C)C)nn1C`: the INHIBITION came to -7.81%.
The figure for `Cc1nn(C)c(C)c1C1COCCN1C(=O)CCc1ccccc1` (stereo not given) is 5.7%.
The figure for `CCc1cc(NCC(O)CN2CCCC2)ncn1` (stereo not given) is 18.5%.
The figure for `CCOCC1CN(C(=O)Cc2ccccn2)Cc2cnn(CC)c21` (stereo not given) is 54.4%.
Consider `O=C(Nc1ccc(Cl)cc1)c1nn(C2CCS(=O)(=O)C2)c2c1CCCC2` (stereo not given), for which the INHIBITION came out at 26.7%.
For `Cc1ccc(NC2CCCN(C3Cc4ccccc4C3)C2)nn1` (stereo not given), the INHIBITION was determined as 34.9%.
On to `O=C(c1cc(Cl)c[nH]1)N1CCN(CCc2ccccn2)CC1`, for which the INHIBITION was determined as 9.79%.
`NCC1(c2cccc(C(F)(F)F)c2)CCOCC1`: the INHIBITION was found to be 8.47%.
For `Cc1ccc(N2CCC3(CC2)CCN(C2CCOCC2)CC3)nn1`, the INHIBITION is 58.7%.
The figure for `Cc1nccn1C1CCCN(C(=O)c2cccc(Cn3ccnc3)c2)C1` (stereo not given) is -6.14%; for `COc1ccc(CC(=O)NCCNS(=O)(=O)c2ccc(C)cc2)cc1` it is -57.5%.
